The values that follow come from PubChem BioAssay AID1845226 (National Center for Advancing Translational Sciences (NCATS), 2023).

Records with an inconclusive call do not appear. Where a call stands in place of a potency, no number is given. The source made the active and inactive calls. Calls come from the whole dose curve; as a rule, active = well fitted inhibition curve with a large enough effect; inconclusive = small, poorly fitted or top-dose-only effect; inactive = no such curve, though single readings can be large or run the other way.

A short description of this assay: Confirmatory fluorescence-based thiol-reactive (MSTI) qHTS assay for identification of artifact compounds. The essentials: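 Compounds, dosed in qHTS format, were mixed with 4 uM MSTI probe in 1X PBS pH 7.4 containing 2% DMSO. After 1 hour at room temperature in the dark, fluorescence was measured.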
For orientation: In qHTS, concentration-response curves come from the screen itself.
Potency is the fitted concentration of half-maximal effect.

Consider `COc1ccc(C(=O)O)cc1Nc1nc2ccc(C)cc2n2cnnc12`, for which the Potency result was “inactive”.

With `CCSc1ncc(Cl)c(C(=O)Nc2c(C(=O)Nc3cccc(C)c3)oc3ccccc23)n1`, the Potency result was “inactive”.

As to `OCC1=C[C@@H](O)[C@@H]2C=CO[C@@H](OC3O[C@H](CO)[C@@H](O)[C@H](O)[C@H]3O)[C@H]12` (stereo partly drawn), the Potency entry is “inactive”.

In the case of `CCCS(=O)(=O)N1CCCC(C(=O)NCCCOC)C1` (stereo not drawn), the Potency result is “inactive”.

As to `Cc1ccc2cccc(NS(=O)(=O)c3ccccc3[N+](=O)[O-])c2n1`, the Potency is 4.33 µM (active).

`COc1ccc(-c2coc3cc(O)ccc3c2=O)c(OC)c1O`: the Potency entry was “inactive”.

Turning to `CC[C@H]1OC(=O)[C@H](C)[C@@H](O[C@H]2C[C@@](C)(OC)[C@@H](O)[C@H](C)O2)[C@H](C)[C@@H](O[C@@H]2O[C@H](C)C[C@H](N(C)C)[C@H]2O)[C@](C)(O)C[C@@H](C)C(=O)[C@H](C)[C@@H](O)[C@]1(C)O`, the Potency result was “inactive”.

For `O=C(O)c1c(O)c(O)cc2ccccc12`, the Potency entry is “inactive”.

`CCOc1ccc(NC(=O)CSc2nnc3scc(-c4ccccc4)n23)cc1`: the Potency result is “inactive”.

As for `O=C(NCCN1CCCCC1)c1ccc(Cn2c(SCc3ccc(F)cc3)nc3cccnc32)cc1`, the Potency result is “inactive”.

`CCCC(N[C@@H](C)C(=O)N1[C@H](C(=O)O)C[C@@H]2CCCC[C@@H]21)C(=O)OCC` (stereo partly drawn): the Potency result is “inactive”.

Turning to `CCOc1ccc(NC(=O)c2cnc(Nc3ccccc3OC)c3ccccc23)cc1`, the Potency entry was “inactive”.

In the case of `O=C(O)c1ccc(-n2c(/C=C\c3ccc(O)cc3)nc3ccccc3c2=O)cc1`, the Potency result is “inactive”.

On to `COc1ccc([C@H]2C[C@H](O)[C@@H](n3cc(C4CC4)nn3)CN2C(=O)c2cccs2)cc1`, for which the Potency entry was “inactive”.

Take `COc1ccc(Nc2nc(Nc3ccc(OC)cc3OC)nc(N3CCOCC3)n2)c(OC)c1`: the Potency was 6.12 µM (active).

For `CN(Cc1ccccc1)c1ncnc2c1nc1n2CCCC1`, the Potency entry is “inactive”.

For `CC1CCc2noc(NC(=O)c3ccc([N+](=O)[O-])cc3)c2C1` (stereo not drawn), the Potency is 2.44 µM (active).

On to `COc1ccc(CNC(=O)CCc2c(C)nc3c4cccnc4nn3c2C)cc1`, for which the Potency result is “inactive”.

For `O=c1cc(-c2cc(O)c(O)c(O)c2)oc2cc(O)cc(O)c12`, the Potency was 12.2 µM (active).

In the case of `Cc1c(C(=O)OCCOc2ccccc2)[nH]c2c1C(=O)CC(c1ccccc1)C2` (stereo not drawn), the Potency result is “inactive”.

For the compound `COc1cc(NC(=O)c2ccc(C)cc2)ccc1NC(=O)c1cc2ccccc2o1`, the Potency entry is “inactive”.

As for `Cc1ccc(-c2nc3scc(CCNS(=O)(=O)c4ccc(F)c(C)c4)n3n2)cc1`, the Potency entry was “inactive”.

Turning to `COc1ccc(C2C(C(=O)Nc3ccccc3)=C(C)Nc3c(C(=O)Nc4ccccc4)cnn32)cc1` (stereo not drawn), the Potency result is “inactive”.

Consider `Fc1ccc2c(c1)-c1nc(-c3ccccc3)cc(-c3ccccc3)c1CO2`, for which the Potency entry is “inactive”.

For `COc1ccc(C(=O)NCC(=O)OCC(=O)c2cccc3ccccc23)cc1`, the Potency result is “inactive”.

As for `Ic1ccc(Nc2nc(NCCN3CCOCC3)nc(N3CCOCC3)n2)cc1`, the Potency entry is “inactive”.

Consider `C=C1Cc2c(Cl)cc3[nH]c4c5c3c2[C@@]2(O)[C@@H]1C[C@@H]2C(C)(C)O[C@H]5[C@@H]1CC[C@@]2(O)[C@@]35O[C@@H]3[C@@H](O)[C@@H](C(=O)O)O[C@H]5CC[C@]2(C)[C@@]41C`, for which the Potency was 3.86 µM (active).

On to `CCc1cccc(NC(=O)CN2CCCN(Cc3cccc(C)c3)S2(=O)=O)c1`, for which the Potency entry is “inactive”.

For the compound `COc1ccc(/C=C/c2cc(O)cc(O[C@H]3OC(CO)C(O)C(O)C3O)c2)cc1` (stereo partly drawn), the Potency result was “inactive”.

For the compound `O=C(NCCSc1c(-c2ccc(Br)cc2)[nH]c2ccccc12)c1ccc(S(=O)(=O)N2CCOCC2)cc1`, the Potency entry was “inactive”.

As to `COc1cccc(CN2CCCN(Cc3ccc(F)cc3)S2(=O)=O)c1`, the Potency entry was “inactive”.

`CCOC(=O)C(C)Sc1ccc2nnc(-c3ccc(F)cc3)n2n1` (stereo not drawn): the Potency entry is “inactive”.

On to `Oc1c(C(c2ccccc2F)N2CCN(Cc3ccccc3)CC2)sc2nc(-c3ccco3)nn12` (stereo not drawn), for which the Potency result was “inactive”.
